Measured values reported in PubChem BioAssay (Tox21).
Inconclusive results are not listed. The source made the active and inactive calls. Calls follow the shape of the dose curve; as a rule, active = well fitted curve in the direction sought with a large enough effect in the repeat runs; inconclusive = weak or mixed curves; inactive = no such curve, though single readings can be large; an effect the other way counts as inactive or inconclusive.

Columns and labels:
[1] = molecular target: Cytochrome P450 2D6 (Homo sapiens) (UniProt P10635); test: Cytochrome P450 Family 2 Subfamily D Member 6 (CYP2D6) small molecule antagonists: luciferase reporter qHTS assay (AID 1671196); also: nearly all actives have a fitted effect of over 50% in size
Sequence of Cytochrome P450 2D6 (Homo sapiens) (P10635 whole entry, looked up): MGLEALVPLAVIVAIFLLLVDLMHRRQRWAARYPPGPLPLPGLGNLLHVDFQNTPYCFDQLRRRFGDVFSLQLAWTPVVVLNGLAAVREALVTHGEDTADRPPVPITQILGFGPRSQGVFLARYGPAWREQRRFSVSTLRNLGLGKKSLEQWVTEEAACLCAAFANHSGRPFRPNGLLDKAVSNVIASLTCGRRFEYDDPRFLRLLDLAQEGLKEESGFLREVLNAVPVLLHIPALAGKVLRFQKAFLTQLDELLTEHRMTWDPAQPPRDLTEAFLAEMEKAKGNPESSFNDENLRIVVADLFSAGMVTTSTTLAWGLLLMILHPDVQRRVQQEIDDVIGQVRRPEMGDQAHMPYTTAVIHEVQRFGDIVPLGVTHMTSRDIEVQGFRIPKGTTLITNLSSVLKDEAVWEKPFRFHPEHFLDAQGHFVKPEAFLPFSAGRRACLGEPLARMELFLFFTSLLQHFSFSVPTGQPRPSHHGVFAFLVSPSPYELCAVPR
Procedure, shortened: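 Room-temperature luminescent CYP2D6 activity assay: compound preincubated 10 min with enzyme–substrate mix, NADPH-initiated reaction 1 h, detection reagent 20 min before reading.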

[2] = molecular target: Cytochrome P450 2C19 (Homo sapiens) (UniProt P33261); test: Cytochrome P450 Family 2 Subfamily C Member 19 (CYP2C19) small molecule antagonists: luciferase reporter qHTS assay (AID 1671197); also: nearly all actives have a fitted effect of over 65% in size
Sequence of Cytochrome P450 2C19 (Homo sapiens) (P33261 whole entry, looked up): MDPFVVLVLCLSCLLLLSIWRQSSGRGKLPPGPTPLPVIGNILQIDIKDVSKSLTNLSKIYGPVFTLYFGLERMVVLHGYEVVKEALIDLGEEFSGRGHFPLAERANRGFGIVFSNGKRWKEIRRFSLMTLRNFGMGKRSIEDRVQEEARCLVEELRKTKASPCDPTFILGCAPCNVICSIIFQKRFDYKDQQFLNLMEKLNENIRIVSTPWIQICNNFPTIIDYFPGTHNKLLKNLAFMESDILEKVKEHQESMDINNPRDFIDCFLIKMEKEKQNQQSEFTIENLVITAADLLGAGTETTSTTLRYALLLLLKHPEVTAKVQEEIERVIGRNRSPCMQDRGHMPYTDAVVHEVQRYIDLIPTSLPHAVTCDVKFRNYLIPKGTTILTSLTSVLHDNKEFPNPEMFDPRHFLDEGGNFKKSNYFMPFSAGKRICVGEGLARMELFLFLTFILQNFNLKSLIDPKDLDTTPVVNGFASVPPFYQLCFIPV
Procedure, shortened: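 First, compounds are pinned into enzyme-substrate mix and held 10 min at room temperature. Second, NADPH regeneration solution is added and plates incubate 1 h at 37C. Third, detection reagent is added and luminescence read after 20 min.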

[3] = molecular target: Cytochrome P450 2C9 (Homo sapiens) (UniProt P11712); test: Cytochrome P450 Family 2 Subfamily C Member 9 (CYP2C9) small molecule antagonists: luciferase reporter qHTS assay (AID 1671198); also: nearly all actives have a fitted effect of over 50% in size
Sequence of Cytochrome P450 2C9 (Homo sapiens) (P11712 whole entry, looked up): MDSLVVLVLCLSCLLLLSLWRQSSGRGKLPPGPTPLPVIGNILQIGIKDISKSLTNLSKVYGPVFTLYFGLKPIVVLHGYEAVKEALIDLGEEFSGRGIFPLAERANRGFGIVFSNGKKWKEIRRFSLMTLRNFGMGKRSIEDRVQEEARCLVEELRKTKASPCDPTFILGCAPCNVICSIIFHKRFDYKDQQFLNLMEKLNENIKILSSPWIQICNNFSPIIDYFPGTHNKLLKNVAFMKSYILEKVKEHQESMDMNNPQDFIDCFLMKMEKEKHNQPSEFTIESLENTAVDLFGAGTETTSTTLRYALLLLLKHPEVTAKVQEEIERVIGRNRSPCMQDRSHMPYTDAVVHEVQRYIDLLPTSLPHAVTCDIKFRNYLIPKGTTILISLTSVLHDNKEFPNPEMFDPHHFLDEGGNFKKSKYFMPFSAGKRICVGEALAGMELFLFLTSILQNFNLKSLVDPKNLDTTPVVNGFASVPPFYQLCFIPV
Procedure, shortened: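 CYP2C9 activity was measured with a P450-Glo proluciferin substrate. Enzyme–substrate mix was held with compound for 10 min at room temperature, then NADPH regeneration solution was added for 1 h at 37C. Luciferin product was read as luminescence.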

[4] = molecular target: Cytochrome P450 1A2 (Homo sapiens) (UniProt P05177); test: Cytochrome P450 Family 1 Subfamily A Member 2 (CYP1A2) small molecule antagonists: luciferase reporter qHTS assay (AID 1671199); also: nearly all actives have a fitted effect of over 50% in size
Sequence of Cytochrome P450 1A2 (Homo sapiens) (P05177 whole entry, looked up): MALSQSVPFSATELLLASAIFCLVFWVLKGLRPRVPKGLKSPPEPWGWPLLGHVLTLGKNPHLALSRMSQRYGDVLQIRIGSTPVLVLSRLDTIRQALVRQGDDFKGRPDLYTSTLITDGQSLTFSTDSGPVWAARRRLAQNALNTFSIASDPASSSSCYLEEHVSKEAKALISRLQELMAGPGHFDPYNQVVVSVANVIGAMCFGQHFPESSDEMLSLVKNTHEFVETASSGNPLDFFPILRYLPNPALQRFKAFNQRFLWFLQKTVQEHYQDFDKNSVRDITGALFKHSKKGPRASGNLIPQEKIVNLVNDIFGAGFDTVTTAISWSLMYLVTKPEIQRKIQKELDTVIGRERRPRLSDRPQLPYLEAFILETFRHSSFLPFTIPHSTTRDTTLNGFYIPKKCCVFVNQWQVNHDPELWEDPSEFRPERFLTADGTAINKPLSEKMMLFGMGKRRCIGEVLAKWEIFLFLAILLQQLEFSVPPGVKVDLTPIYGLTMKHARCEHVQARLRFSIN
Procedure, shortened: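 Room-temperature CYP1A2 reaction with proluciferin substrate: compounds added from DMSO, 10 min preincubation, NADPH regeneration for 1 h. Luciferin detection reagent then added; luminescence recorded as RLU.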

[5] = molecular target: Voltage-gated inwardly rectifying potassium channel KCNH2 (Homo sapiens) (UniProt Q12809); test: Human Ether-a-go-go-Related Gene (hERG) channel small molecule antagonists: fluorescence cell-based qHTS assay (AID 1671200); also: nearly all actives have a fitted effect of over 50% in size
Sequence of Voltage-gated inwardly rectifying potassium channel KCNH2 (Homo sapiens) (Q12809 whole entry, looked up): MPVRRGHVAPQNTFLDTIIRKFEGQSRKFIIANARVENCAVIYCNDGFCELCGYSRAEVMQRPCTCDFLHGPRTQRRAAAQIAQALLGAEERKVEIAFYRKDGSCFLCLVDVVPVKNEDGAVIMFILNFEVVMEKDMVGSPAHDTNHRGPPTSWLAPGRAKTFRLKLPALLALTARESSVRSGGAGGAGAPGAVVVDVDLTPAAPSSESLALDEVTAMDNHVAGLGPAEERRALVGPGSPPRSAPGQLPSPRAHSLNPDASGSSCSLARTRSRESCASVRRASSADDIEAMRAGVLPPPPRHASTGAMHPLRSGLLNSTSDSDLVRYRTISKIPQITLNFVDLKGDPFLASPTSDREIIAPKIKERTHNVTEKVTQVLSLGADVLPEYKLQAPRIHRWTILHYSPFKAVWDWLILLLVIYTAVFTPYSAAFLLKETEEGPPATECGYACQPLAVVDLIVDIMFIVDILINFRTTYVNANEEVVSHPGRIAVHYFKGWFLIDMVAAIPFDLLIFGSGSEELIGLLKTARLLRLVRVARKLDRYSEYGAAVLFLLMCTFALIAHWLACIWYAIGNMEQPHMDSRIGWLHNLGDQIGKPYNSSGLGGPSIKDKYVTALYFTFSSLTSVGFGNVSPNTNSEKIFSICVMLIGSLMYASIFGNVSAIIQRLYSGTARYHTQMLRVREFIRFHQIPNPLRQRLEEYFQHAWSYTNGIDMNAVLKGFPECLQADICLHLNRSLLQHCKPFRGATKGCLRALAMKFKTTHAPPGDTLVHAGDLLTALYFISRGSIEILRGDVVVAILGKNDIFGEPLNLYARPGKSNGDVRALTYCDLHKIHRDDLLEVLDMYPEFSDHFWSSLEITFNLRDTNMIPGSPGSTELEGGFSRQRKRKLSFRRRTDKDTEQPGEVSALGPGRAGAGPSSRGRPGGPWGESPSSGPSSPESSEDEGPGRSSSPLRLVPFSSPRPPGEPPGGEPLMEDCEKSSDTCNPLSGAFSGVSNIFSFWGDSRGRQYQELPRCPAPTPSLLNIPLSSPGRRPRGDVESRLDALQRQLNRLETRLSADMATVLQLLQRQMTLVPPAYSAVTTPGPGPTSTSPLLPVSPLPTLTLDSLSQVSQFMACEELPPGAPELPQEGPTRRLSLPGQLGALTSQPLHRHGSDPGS
Procedure, shortened: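 Kinetic two-minute fluorescence traces, sampled at 1 s, were collected following thallium stimulus of U2OS cells (1000 per well) that had been cultured overnight at 37 C and loaded with FluxOR II.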

[6] = molecular target: Cytochrome P450 3A4 (Homo sapiens) (UniProt P08684); test: Cytochrome P450 Family 3 Subfamily A Member 4 (CYP3A4) small molecule antagonists: luciferase reporter qHTS assay (AID 1671201); also: nearly all actives have a fitted effect of over 50% in size
Sequence of Cytochrome P450 3A4 (Homo sapiens) (P08684 whole entry, looked up): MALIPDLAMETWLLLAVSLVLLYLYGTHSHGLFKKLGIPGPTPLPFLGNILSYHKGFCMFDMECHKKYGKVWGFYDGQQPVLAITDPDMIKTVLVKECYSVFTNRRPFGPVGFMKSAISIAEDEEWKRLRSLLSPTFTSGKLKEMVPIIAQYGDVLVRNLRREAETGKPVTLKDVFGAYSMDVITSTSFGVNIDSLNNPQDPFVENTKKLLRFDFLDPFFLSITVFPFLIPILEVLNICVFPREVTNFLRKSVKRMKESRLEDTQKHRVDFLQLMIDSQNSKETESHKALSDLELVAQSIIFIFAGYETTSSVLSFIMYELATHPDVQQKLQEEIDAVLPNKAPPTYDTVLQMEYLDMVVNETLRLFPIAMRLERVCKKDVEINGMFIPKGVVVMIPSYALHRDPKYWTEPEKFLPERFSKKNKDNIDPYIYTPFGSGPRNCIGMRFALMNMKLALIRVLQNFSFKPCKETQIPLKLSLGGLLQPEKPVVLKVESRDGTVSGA
Procedure, shortened: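 Proluciferin-to-luciferin conversion by CYP3A4, NADPH-regenerated, 1 h RT; luminescence read as RLU. Ketoconazole as control.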

Measured: Potency
Potency is read from the fitted curve at half-maximal effect.

CC(=O)c1ccc2ccc3ccccc3c2c1
active: [2] 22.3 µM | [3] 12.6 µM | [4] 1.12 µM | [6] 39.7 µM
inactive: [1] | [5]

CC(C)OCCO
inactive: all assays above

COC(=O)c1ccccc1Cl
inactive: all assays above

CCc1ncc(C)[nH]1
not listed: [4]
inactive: all other assays above

O=C1CC2(CCCC2)CC(=O)N1CCNCC1COc2ccccc2O1 (stereo not given)
inactive: [2] | [3]
active: [1] 0.309 µM | [5] 19 µM

CCC(C)SSC(C)CC (stereo not given)
active: [1] 31.7 µM
not listed: [4]
inactive: all other assays above

Cc1nnc(C(=O)NC(C)(C)c2nc(C(=O)NCc3ccc(F)cc3)c(O)c(=O)n2C)o1
not listed: [5]
inactive: all other assays above

CCCC[O][Al]([O]CCCC)[O]CCCC
inactive: all assays above

CCCCCC(CC)OC(=O)CCCOc1ccc(Cl)cc1Cl (stereo not given)
active: [2] 35.5 µM | [3] 28.2 µM | [4] 35.5 µM
inactive: [1] | [5] | [6]

O=c1c(O)c(O)c1=O
not listed: [4]
inactive: all other assays above

CC(=O)SCC(CC(=O)c1ccc(C)cc1)C(=O)O (stereo not given)
active: [3] 15.5 µM
inactive: all other assays above

CCN1CCN(C(=O)N[C@@H](C(=O)N[C@@H]2C(=O)N3[C@@H]2SC(C)(C)[C@H]3C(=O)O)c2ccccc2)C(=O)C1=O
not listed: [5]
inactive: all other assays above

C=C(C)C(=O)OCCOC1CC2CC1C1C=CCC21 (stereo not given)
active: [2] 30.3 µM | [3] 42.9 µM | [4] 42.9 µM
inactive: [1] | [6]

CCOC(=O)CC(C(C)=O)C(C)=O
inactive: all assays above

CCOC(=O)CN1CCCC1=O
inactive: all assays above

CCCCCCCCCCCBr
inactive: all assays above

CCCCCCCCCCCCCCBr
inactive: all assays above

CCNC(=O)C(C)OC(=O)Nc1ccccc1 (stereo not given)
active: [2] 79.6 µM | [3] 35.6 µM | [4] 35.6 µM
inactive: [1] | [5] | [6]

CC(C)(O)c1ccc(C(C)(C)O)cc1
inactive: all assays above

CCCCCCCCC1CO1 (stereo not given)
inactive: all assays above

C=CC(=O)OCC[N+](C)(C)C
inactive: all assays above

CCCCCCCCOCCC#N
inactive: all assays above

CNC(=O)c1c(I)c(NC(C)=O)c(I)c(C(=O)O)c1I
not listed: [4]
inactive: all other assays above

CCc1ccc(CC)cc1
inactive: all assays above

CC(C)(C)c1ccc(C(=O)CCCCl)cc1
active: [4] 12.3 µM
inactive: all other assays above

COc1cc(S(N)(=O)=O)cc(C(=O)O)c1OC
inactive: all assays above

Cc1ccc(O)c([N+](=O)[O-])c1
active: [1] 71.8 µM
not listed: [4]
inactive: all other assays above

O=C(O)COc1ccc2ccccc2c1
not listed: [3]
inactive: all other assays above

CC(=O)OC1CCC(C(C)(C)C)CC1 (stereo not given)
not listed: [4]
inactive: all other assays above

COC(=O)c1c(C)cc(O)c(C)c1O
inactive: [5]
active: [1] 31.7 µM | [2] 7.96 µM | [4] 0.252 µM

CC(C)CC(O)Cc1ccccc1 (stereo not given)
active: [2] 71 µM
inactive: [1] | [5] | [6]

O=C1Nc2ccccc2C1=O
active: [4] 39.6 µM
not listed: [2]
inactive: all other assays above

CC(=O)Oc1ccc(C(C)=O)cc1
active: [4] 33 µM
not listed: [2]
inactive: all other assays above
